The supplement of paper PMC3545927
Some of the results follow. No count for the full screen is at hand.

Molecular target: furin, P09958
Assay: furin cleavage Z-score vs untreated control; higher = more cleavage, active = 3.5 or more, inactive = 1 or less, 8 variable residues between constant flanks
Procedure, shortened: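 Magnetic beads held 8-mer peptides by the N-terminus, each fused to a cDNA oligonucleotide, and purified furin was added for 7.5, 15 or 30 min. Released DNA was sequenced after PCR adapter tagging. The cleavage Z-score is the log count relative to furin-free reactions, lowess-adjusted and divided by median absolute deviation.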
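Also: purified furin at 1:10 enzyme:substrate in 50 mM HEPES pH 7.5.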

Chain of furin, P09958 (P09958 whole entry): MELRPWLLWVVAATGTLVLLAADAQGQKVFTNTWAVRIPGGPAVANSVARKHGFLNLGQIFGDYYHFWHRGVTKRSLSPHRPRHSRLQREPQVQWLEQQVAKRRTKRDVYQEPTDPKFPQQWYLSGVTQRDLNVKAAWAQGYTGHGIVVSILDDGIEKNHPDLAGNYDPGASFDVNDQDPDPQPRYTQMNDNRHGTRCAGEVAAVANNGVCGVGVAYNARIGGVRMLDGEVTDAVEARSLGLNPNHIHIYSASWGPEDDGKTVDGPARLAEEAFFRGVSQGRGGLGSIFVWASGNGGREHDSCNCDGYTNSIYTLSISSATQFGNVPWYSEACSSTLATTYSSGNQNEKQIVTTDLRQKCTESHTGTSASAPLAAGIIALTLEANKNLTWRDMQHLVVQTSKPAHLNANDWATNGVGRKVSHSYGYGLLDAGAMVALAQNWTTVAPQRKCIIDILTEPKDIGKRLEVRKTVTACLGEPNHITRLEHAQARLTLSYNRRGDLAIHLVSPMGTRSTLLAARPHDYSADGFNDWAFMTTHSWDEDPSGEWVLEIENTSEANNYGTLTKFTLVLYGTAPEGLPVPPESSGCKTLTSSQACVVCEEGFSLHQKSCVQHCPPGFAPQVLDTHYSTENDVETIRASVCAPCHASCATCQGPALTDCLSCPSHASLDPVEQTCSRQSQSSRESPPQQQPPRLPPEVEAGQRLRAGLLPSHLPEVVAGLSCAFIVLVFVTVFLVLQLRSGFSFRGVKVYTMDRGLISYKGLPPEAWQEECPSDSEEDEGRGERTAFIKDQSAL

Sequence: CAVVICSMSYAGNASASA [HC2024]
- furin cleavage Z-score (7.5 min): -0.215 (inactive)
- furin cleavage Z-score (15 min): -0.424 (inactive)
- furin cleavage Z-score (30 min): -0.762 (inactive)

Sequence: CAEVPCHRWSAGNASASA [HC2388]
- furin cleavage Z-score (7.5 min): 0.964 (inactive)
- furin cleavage Z-score (15 min): 1.69
- furin cleavage Z-score (30 min): 1.98

Sequence: CASWHLNSTAAGNASASA [HC370]
- furin cleavage Z-score (7.5 min): 0.22 (inactive)
- furin cleavage Z-score (15 min): -0.449 (inactive)
- furin cleavage Z-score (30 min): 0.876 (inactive)

Sequence: CAKRRRSLHHAGNASASA [FS-1672]
- furin cleavage Z-score (7.5 min): 4.3 (active)
- furin cleavage Z-score (15 min): 5.5 (active)
- furin cleavage Z-score (30 min): 6.07 (active)

Sequence: CASTPCSAHHAGNASASA [HC2575]
- furin cleavage Z-score (7.5 min): -0.38 (inactive)
- furin cleavage Z-score (15 min): -0.288 (inactive)
- furin cleavage Z-score (30 min): 0.459 (inactive)

Sequence: CADSRGSLLSAGNASASA [HC734]
- furin cleavage Z-score (7.5 min): -0.053 (inactive)
- furin cleavage Z-score (15 min): -0.939 (inactive)
- furin cleavage Z-score (30 min): -0.328 (inactive)

Sequence: CARRRRSFRRAGNASASA [FS-376]
- furin cleavage Z-score (7.5 min): 5.2 (active)
- furin cleavage Z-score (15 min): 6.31 (active)
- furin cleavage Z-score (30 min): 8.15 (active)

Sequence: CARRRRSLPEAGNASASA [FS-2796]
- furin cleavage Z-score (7.5 min): 9.29 (active)
- furin cleavage Z-score (15 min): 10.5 (active)
- furin cleavage Z-score (30 min): 8.81 (active)

Sequence: CARRRRCLNGAGNASASA [FS-1783]
- furin cleavage Z-score (7.5 min): 5.37 (active)
- furin cleavage Z-score (15 min): 5.63 (active)
- furin cleavage Z-score (30 min): 3.81 (active)

Sequence: CARPWRDLPEAGNASASA [FS-3031]
- furin cleavage Z-score (7.5 min): -1.17 (inactive)
- furin cleavage Z-score (15 min): 0.355 (inactive)
- furin cleavage Z-score (30 min): -0.221 (inactive)

Sequence: CATSPCSGSWAGNASASA [HC1857]
- furin cleavage Z-score (7.5 min): -0.464 (inactive)
- furin cleavage Z-score (15 min): -0.0771 (inactive)
- furin cleavage Z-score (30 min): -1.88 (inactive)

Sequence: CASFPCSAHLAGNASASA [HC2487]
- furin cleavage Z-score (7.5 min): -0.137 (inactive)
- furin cleavage Z-score (15 min): -0.966 (inactive)
- furin cleavage Z-score (30 min): -0.392 (inactive)

Sequence: CAGVYLLPRRAGNASASA [HC177]
- furin cleavage Z-score (7.5 min): -0.35 (inactive)
- furin cleavage Z-score (15 min): 0.113 (inactive)
- furin cleavage Z-score (30 min): 0.636 (inactive)

Sequence: CAQPIPKARRAGNASASA [HC192]
- furin cleavage Z-score (7.5 min): -0.161 (inactive)
- furin cleavage Z-score (15 min): 1.41
- furin cleavage Z-score (30 min): -0.434 (inactive)

Sequence: CAQPTRSKRRAGNASASA [FS-140]
- furin cleavage Z-score (7.5 min): 8.89 (active)
- furin cleavage Z-score (15 min): 11.6 (active)
- furin cleavage Z-score (30 min): 8.5 (active)

Sequence: CAGPLRSKRRAGNASASA [FS-128]
- furin cleavage Z-score (7.5 min): 3.54 (active)
- furin cleavage Z-score (15 min): 3.82 (active)
- furin cleavage Z-score (30 min): 0.894 (inactive)

Sequence: CARPLRSSERAGNASASA [FS-2056]
- furin cleavage Z-score (7.5 min): -0.31 (inactive)
- furin cleavage Z-score (15 min): -0.454 (inactive)
- furin cleavage Z-score (30 min): -0.848 (inactive)

Sequence: CARPTRPLEVAGNASASA [FS-2747]
- furin cleavage Z-score (7.5 min): -0.707 (inactive)
- furin cleavage Z-score (15 min): -0.831 (inactive)
- furin cleavage Z-score (30 min): 0.199 (inactive)

Sequence: CARSFRSVRSAGNASASA [FS-3233]
- furin cleavage Z-score (7.5 min): -0.0905 (inactive)
- furin cleavage Z-score (15 min): 1.16
- furin cleavage Z-score (30 min): 1.57

Sequence: CARRQRGAEAAGNASASA [FS-1782]
- furin cleavage Z-score (7.5 min): 0.38 (inactive)
- furin cleavage Z-score (15 min): -0.365 (inactive)
- furin cleavage Z-score (30 min): 1.17

Sequence: CALLISQAEAAGNASASA [HC530]
- furin cleavage Z-score (7.5 min): -0.545 (inactive)
- furin cleavage Z-score (15 min): -1.15 (inactive)
- furin cleavage Z-score (30 min): -0.368 (inactive)

Sequence: CARLPRSVRSAGNASASA [FS-1263]
- furin cleavage Z-score (7.5 min): 5.43 (active)
- furin cleavage Z-score (15 min): 4.73 (active)
- furin cleavage Z-score (30 min): 4.77 (active)

Sequence: CAPAPSGCPPAGNASASA [HC1346]
- furin cleavage Z-score (7.5 min): -1.72 (inactive)
- furin cleavage Z-score (15 min): -0.997 (inactive)
- furin cleavage Z-score (30 min): -0.764 (inactive)

Sequence: CARFWKSAPPAGNASASA [FS-2140]
- furin cleavage Z-score (7.5 min): -0.578 (inactive)
- furin cleavage Z-score (15 min): 0.202 (inactive)
- furin cleavage Z-score (30 min): -1.15 (inactive)

Sequence: CARLPRGAEAAGNASASA [FS-1743]
- furin cleavage Z-score (7.5 min): 3.99 (active)
- furin cleavage Z-score (15 min): 2.77
- furin cleavage Z-score (30 min): 3.19

Sequence: CARLHRFAPPAGNASASA [HC1225]
- furin cleavage Z-score (7.5 min): -1.52 (inactive)
- furin cleavage Z-score (15 min): 1.01
- furin cleavage Z-score (30 min): 0.153 (inactive)

Sequence: CARQLRSAPPAGNASASA [FS-2758]
- furin cleavage Z-score (7.5 min): 3.01
- furin cleavage Z-score (15 min): 4.5 (active)
- furin cleavage Z-score (30 min): 4.16 (active)

Sequence: CARLPRSAPPAGNASASA [FS-2572]
- furin cleavage Z-score (7.5 min): 5.97 (active)
- furin cleavage Z-score (15 min): 5.41 (active)
- furin cleavage Z-score (30 min): 5.19 (active)

Sequence: CAMTRYSAPPAGNASASA [HC1542]
- furin cleavage Z-score (7.5 min): 1.05
- furin cleavage Z-score (15 min): -0.0414 (inactive)
- furin cleavage Z-score (30 min): -1.39 (inactive)

Sequence: CARLGRQVDSAGNASASA [FS-1738]
- furin cleavage Z-score (7.5 min): 0.0659 (inactive)
- furin cleavage Z-score (15 min): 0.283 (inactive)
- furin cleavage Z-score (30 min): 1.6
